# Screens as filed in PubChem BioAssay.
# This is a sample that favours compounds with a hit; in the whole collection about 4.5% have one here.
# FXN GAA850 act – frataxin GAA850 promoter activation | HEK293 lucGAA850 FXN promoter luciferase reporter, 24 h; percent of 10 µM SAHA response | 360,000 tested, 0.56% active | activation, % at 6 µM | AID 540364;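 active = activation above the average of all compounds screened plus 3 SD, cutoff fixed separately per campaign, cut at about 7.5% in these data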;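 also: 0% = DMSO wells and 100% = 10 µM SAHA wells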
# DAX1 inh-1 – inhibits human nuclear receptor DAX1 | HEK293 Gal4-DAX1 luciferase reporter, luminescence | inhibition, % at 6.75 µM | 340,000 tested, 0.99% active | AID 504766;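 active = inhibition above the mean over all tested compounds plus 3 SD, cut at about 4.2% in these data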;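 also: 0% = DAX1-transfected cells with DMSO and 100% = empty-vector control cells with DMSO; inhibition shows as a rise in luminescence from relieved DAX1 repression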
# Target sequence (P51843 207-470 limits assumed): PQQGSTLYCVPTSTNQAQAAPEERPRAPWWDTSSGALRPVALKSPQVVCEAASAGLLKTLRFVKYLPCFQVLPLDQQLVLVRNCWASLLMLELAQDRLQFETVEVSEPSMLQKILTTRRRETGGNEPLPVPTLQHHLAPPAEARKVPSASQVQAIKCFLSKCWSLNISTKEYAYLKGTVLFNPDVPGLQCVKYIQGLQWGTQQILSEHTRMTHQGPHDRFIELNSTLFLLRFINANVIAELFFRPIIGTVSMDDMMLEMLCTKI
# DAX1 inh-2 – inhibitors of DAX1 repression of SF-1 activated StAR promoter | HEK293T StAR-luciferase reporter, SF-1/DAX-1 repression relief | inhibition, % at 6.8 µM | 370,000 tested, 1.1% active;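 active = inhibition above the mean over all tested compounds plus 3 SD, cut at about 3.6% in these data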;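 also: 0% = DAX-1 cells with DMSO and 100% = cells lacking DAX-1 with DMSO; higher inhibition means more luminescence from relief of DAX-1 repression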
# hcDAF-12 act – H. contortus DAF-12 activation, primary screen. AID 652067. HEK293 hcDAF-12 lit1-tk-luc reporter, luminescence; 0% DMSO, 100% Δ7-dafachronic acid. 370,000 tested, 1.4% active. activation, % at 6.8 µM;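 active = activation above the mean of all tested compounds plus 3 SD, cut at about 5.5% in these data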;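 also: 100% = response to 3 µM Δ7-dafachronic acid high control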
# hgDAF-12 ag – activates the H. glycines DAF-12 receptor ligand-binding domain; HEK293 GAL4-hgDAF12 UAS-luciferase reporter, agonist luminescence; normalized to butyrate control; activation, % at 6.8 µM; 370,000 tested, 1.8% active; AID 687014;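 active = activation above a cutoff set at the mean of all screened compounds plus 3 SD, cut at about 10% in these data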;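 also: 0% = DMSO wells and 100% = sodium butyrate wells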
# ssDAF12 agonist – activators of S. stercoralis DAF-12 nuclear receptor. activation, % at 6.8 µM. 370,000 tested, 1% active. HEK293 ssDAF-12/GRIP1 lit1-tk-luc reporter, luminescence; % of 3 µM dafachronic acid response;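 active = activation above the mean over all tested compounds plus 3 SD, cut at about 0.9% in these data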;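 also: 0% = DMSO-only wells and 100% = 3 µM delta7-dafachronic acid wells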
# GAA30 counter – activates GAA30 frataxin promoter, counter-screen for GAA850 activators. 1,900 tested, 66% active. HEK293 lucGAA30 FXN promoter luciferase, 24 h; DMSO = 0%, 5 µM ipriflavone = 100%. shares compounds with FXN GAA850 act. activation, % at 6 µM. AID 588350;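 active = mean activation above the mean of solvent-only control wells plus 3 SD, cut at about 22% in these data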;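 also: counterscreen of GAA850 promoter hits where activity marks nonselective or luminescence artifacts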
# GAA850 confirm – GAA850 FXN promoter activation confirmation; shares compounds with FXN GAA850 act; HEK293 lucGAA850 FXN promoter luciferase reporter, 24 h; 100% = activation by SAHA; activation, % at 6 µM; 1,900 tested, 86% active; AID 588351;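 active = mean activation above a set limit taken from the primary screen, cut at about 8% in these data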;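 also: 0% = DMSO wells and 100% = 10 µM SAHA wells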
# DAX1 conf – NR0B1 (human) inhibition, confirmation; inhibition, % at 6.8 µM; 2,400 tested, 87% active; shares compounds with DAX1 inh-2; HEK293T StAR-promoter luciferase reporter, SF-1/DAX-1 repression;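 active = inhibition above the average of every tested compound plus 3 SD, cut at about 3.8% in these data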;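 also: 0% = DAX-1 cells with DMSO and 100% = no DAX-1 control cells with DMSO; active compounds raise luminescence by relieving repression of the StAR reporter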
# Target sequence (P51843 whole entry, looked up): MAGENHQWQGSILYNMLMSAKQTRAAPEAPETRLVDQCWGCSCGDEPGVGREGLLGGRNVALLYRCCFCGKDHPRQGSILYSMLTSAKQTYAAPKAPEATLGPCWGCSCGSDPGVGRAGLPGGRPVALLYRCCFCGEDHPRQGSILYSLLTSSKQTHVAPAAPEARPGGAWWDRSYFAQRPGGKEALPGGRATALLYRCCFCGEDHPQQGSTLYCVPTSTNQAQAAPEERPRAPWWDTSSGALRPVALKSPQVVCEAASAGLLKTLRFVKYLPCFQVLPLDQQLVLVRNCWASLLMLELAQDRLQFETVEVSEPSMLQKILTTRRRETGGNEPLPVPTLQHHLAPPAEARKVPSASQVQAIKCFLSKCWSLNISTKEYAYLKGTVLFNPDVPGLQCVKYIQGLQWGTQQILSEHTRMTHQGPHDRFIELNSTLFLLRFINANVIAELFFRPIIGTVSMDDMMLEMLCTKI
# SF1 mutant ctr – nonselective inhibitor or artifact in SF-1 mutant DAX1 counter-screen; 2,400 tested, 78% active; HEK293 StAR-luciferase, SF-1 AF2 mutant, luminescence; inhibition, % at 6.8 µM; shares compounds with DAX1 inh-2;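 active = inhibition above the mean of all tested compounds plus 3 SD, cut at about 3% in these data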;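 also: 0% = DAX-1 transfected cells with DMSO and 100% = cells without DAX-1 with DMSO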
# hgDAF12 ag – hgDAF-12 agonism, confirmation assay. AID 743050. activation, % at 6.8 µM. HEK293 GAL4-hgDAF12 luciferase reporter, agonist mode; percent of butyrate response. shares compounds with hgDAF-12 ag. 3,300 tested, 80% active;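 active = mean activation over triplicate wells above the hit cutoff derived from the earlier primary screen, cut at about 11% in these data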;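 also: 0% = DMSO low control and 100% = 2 mM sodium butyrate high control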
# LXRb DAF12 ctr – LXR-beta agonism as DAF-12 counter-screen | shares compounds with hgDAF-12 ag | HEK293 Gal4-LXR luciferase reporter, 24 h | activation, % at 6.8 µM | 3,300 tested, under 10 active | AID 743051;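 active = mean activation of the triplicate above a set limit carried over from the primary screen, none filed active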
# The depositor's hits bear a star; / = not tested or not shown.
SMILES,FXN GAA850 act,DAX1 inh-1,DAX1 inh-2,hcDAF-12 act,hgDAF-12 ag,ssDAF12 agonist,GAA30 counter,GAA850 confirm,others
COCCN1C(=O)NC(=O)/C(=C\c2ccc(F)cc2)C1=O,1,0,0,-1,5,-2,/,/,
C/C1=C\[C@@H](C)C/C=C/[C@H]2[C@@H]3O[C@]3(C)[C@@H](C)[C@H]3[C@H](Cc4c[nH]c5ccccc45)NC(=O)[C@]32C(=O)/C=C/C(=O)[C@@H]1O,8.8*,-2,/,/,/,/,-16,46*,
O=c1[nH]c(=S)n(C2CC2)c(O)c1C=NCC1CCCO1 (stereo unspecified),1,0,0,-1,-1,-2,/,/,
CC(C)C(NC(=O)OCc1ccccc1)P(=O)(Oc1ccccc1)Oc1ccccc1 (stereo unspecified),/,/,-2,-2,-2,-1,/,/,
Cc1ccc(-c2nc3ccc(Cl)cc3n2OC(=O)N(C)C)cc1,7.7*,1,2,5,14*,0,109*,41*,hgDAF12 ag=12*;LXRb DAF12 ctr=1
Oc1ccc2c3c1O[C@H]1[C@@H](O)CC[C@@]4(O)[C@@H](C2)N(CC2CCC2)CC[C@]314,1,1,1,0,-5,-1,/,/,
C[C@H]1CCC/C=C/[C@@H]2C[C@H](O)C[C@H]2[C@H](O)/C=C/C(=O)O1,-9,-3,4.4*,-3,-1,-2,/,/,DAX1 conf=10*;SF1 mutant ctr=2
O=C(CN1C(=O)[C@@H](Cc2c[nH]c3ccccc23)N=C(c2ccccc2)c2ccccc21)NC1CCCCC1,/,/,1,-1,1,-1,/,/,
CC[C@H](C)[C@@H]1OC(=O)[C@H](C(C)C)N(C)C(=O)[C@H](C(C)C)NC(=O)[C@@H](C)[C@@H](CCCC#CBr)OC(=O)[C@H](C(C)C)N(C)C(=O)C2CCCN2C1=O (stereo partly specified),/,/,/,-2,-3,-2,/,/,
CCN[C@@H](C)Cc1cccc(C(F)(F)F)c1,14*,0,0,2,2,-1,12,6,
Nc1cc(Cl)c2nonc2c1[N+](=O)[O-],43*,1,-1,0,-2,-1,14,86*,
C[C@H]1CCCC(=O)CCC/C=C/c2cc(O)cc(O)c2C(=O)O1,-3,1,-1,-4,-7,-2,/,/,
OC12ONC(c3ccccn3)C1N1CCC2CC1 (stereo unspecified),18*,-1,0,0,0,-1,34*,16*,
O=C(Nc1nccs1)C(Cl)(Cl)Cl,2,1,2,0,0,-1,/,/,
CC(=NNC(=S)N1CC2CCC(CC2)C1)c1nccs1,12*,-4,-1,5,12*,0,-66,4,
Cc1[nH]c2ccc(OC(F)(F)F)cc2c1CCNCc1ccc(Cl)cc1,13*,0,0,0,-2,-1,10,8.9*,
CN(C)[C@@H]1C(=O)C(C(N)=O)=C(O)[C@@]2(O)C(=O)C3=C(O)c4c(O)ccc(Cl)c4[C@@](C)(O)[C@H]3C[C@@H]12,13*,1,1,0,-2,-1,41*,15*,
CCCCCN1C(=O)c2ccccc2[C@@]2(C(=O)OCC)Cc3cc(OC)ccc3[C@@H]12,/,/,0,-3,-2,-1,/,/,
C/C(=N\Nc1cccc2ccccc12)c1c(O)n(Cc2ccccc2)c(=O)[nH]c1=O,0,-1,-1,3,-2,0,/,/,
COc1ccc(CN2Cc3cc(-c4ccccc4)ccc3-n3nncc3C2)cc1,/,/,-1,-1,3,-1,/,/,
Cc1cc(N=Nc2ccccc2C)ccc1N,/,6.0*,2,4,15*,0,/,/,hgDAF12 ag=13*;LXRb DAF12 ctr=1
N#CC1c2ccccc2-n2nncc2CN1C(=O)c1ccc([N+](=O)[O-])o1 (stereo unspecified),/,/,-2,-1,-3,-2,/,/,
O=C(CN1C(=O)CN=C(c2ccccc2)c2cc(Cl)ccc21)NC1CCCCC1,/,/,0,-4,-3,-2,/,/,
N#CC1c2ccccc2-n2nncc2CN1C(=O)c1cccnc1 (stereo unspecified),/,/,-1,-1,0,0,/,/,
CCOC(=O)[C@]12Cc3ccccc3[C@H]1N(C(C)C)C(=O)c1cc(OC)ccc12,/,/,7.0*,0,-4,-1,/,/,DAX1 conf=6.0*;SF1 mutant ctr=16*
SMILES,FXN GAA850 act,DAX1 inh-1,DAX1 inh-2,hcDAF-12 act,hgDAF-12 ag,ssDAF12 agonist,GAA30 counter,GAA850 confirm,others
CCOC(=O)[C@]12Cc3c(cc(OC)c(OC)c3OC)[C@H]1N(C)C(=O)c1cc(OC)ccc12,/,/,4.7*,2,0,-1,/,/,DAX1 conf=9.5*;SF1 mutant ctr=14*
OC1CN2CCCC(O)C2C1O (stereo unspecified),/,/,0,1,2,-1,/,/,
CCOC(=O)[C@]12Cc3c(cc(OC)c(OC)c3OC)[C@H]1N(C(C)C)C(=O)c1ccccc12,/,/,5.5*,0,-1,-1,/,/,DAX1 conf=4.6*;SF1 mutant ctr=6.4*
O=C(c1cc2c(s1)-c1ccccc1OC2)N1CCC2(CC1)OCCO2,2,3,0,3,14*,0,/,/,hgDAF12 ag=19*;LXRb DAF12 ctr=1
O=C1NC(=O)C(=Cc2ccc(Oc3ccc([N+](=O)[O-])cc3)cc2)C(=O)N1,1,1,/,/,/,/,/,/,
Cc1ccc2c(c1N)C(=O)c1ccccc1C2=O,5,1,5.3*,4,16*,1,/,/,DAX1 conf=11*;SF1 mutant ctr=5.8*;hgDAF12 ag=13*;LXRb DAF12 ctr=1
COc1cc2nc(CN3CC=C(c4ccccc4)CC3)[nH]c(=O)c2cc1OC,22*,6.0*,-1,1,8,0,77*,61*,
C[CH2][Hg][S]c1ccccc1C(=O)O,-3,-3,-4,1,-8,0,/,/,
Cc1cc(C(=O)Nc2ccccc2)nn1C(C)(C)C,3,3,1,2,5,-1,/,/,
